{"source": "PubChem BioAssay (Tox21)", "note": "“And” between values parts separate entries of the source, which are not always exact repeats. Identical values can stand only once. Records with an inconclusive call do not appear. Where a call stands in place of a potency, no number is given. Values without a mark were called inactive. The source made the active and inactive calls. Calls come from the whole dose curve; as a rule, active = well fitted activation curve with a large enough effect in the repeat runs; inconclusive = weak or mixed curves; inactive = flat fitted curve, though single readings scatter. Potency is the fitted concentration of half-maximal effect."}
{"assay": "Caspase-3/7 induction in HepG2 cells by small molecules, qHTS assay (AID 1346978); note: nearly all actives have a fitted effect of over 15% in size", "settings": "HepG2 caspase-3/7 activation, Caspase-Glo luminescence, 17 h; series mostly up to 92.4 µM; caspase activation: at the top concentration", "description": "National Center for Advancing Translational Sciences [NCATS] NIH Chemical Genomics Center [NCGC] U.S. Environmental Protection Agency [EPA] National Institutes of Environmental Health Sciences [NIEHS] National Toxicology Program [NTP] Assay overview: Apoptosis is a process of programmed cell death and plays a central role in the development of multicellular organisms. It is a highly regulated process and induces cell death by activating caspases, which are the members of cysteine aspartic acid-specific protease (caspase) family. Caspases involved in apoptosis are classified by their mechanism of action as initiator caspases (caspase-2, -8, -9 and -10) and executioner caspases (caspase-3, -6, and -7). Inhibition of apoptosis results in number of cancers, autoimmune diseases, inflammatory diseases and viral infection. To identify small molecule compounds that induce apoptosis, a homogeneous, luminescent Caspase-Glo 3/7 assay was used. Wild type HepG2 cells were used to screen Tox21 libraries for identifying caspase-3/7 activity inducers.\nAssay Protocol Summary: HepG2 cells were dispensed at 2,000 per well in 5uL of culture medium into white solid bottom 1536-well plates (Corning Life Sciences, Corning, NY) using a Multidrop Combi (Thermo Scientific, Waltham, MA) dispenser. The assay plates were incubated at 37 C and 5% CO2 for 5hr, and then 23nL of compounds dissolved in DMSO and positive control were transferred using a Pintool station (Wako, San Diego, CA). The assay plates were incubated at 37C and 5% CO2 for 17hr. For caspase-3/7 activity read, 4uL of Caspase-Glo 3/7 reagent (Promega Corporation, Madison, WI) was added to each well of the assay plates using Flying Reagent Dispenser (FRD, Aurora Discovery, San Diego, CA) and incubated the assay plates at room temperature for 30min. The luminescence signal was quantified using a ViewLux plate reader (Perkin Elmer, Shelton, CT)."}
{"smiles": "Clc1nc(Cl)c(Cl)c(Cl)c1Cl", "Potency": "inactive"}
{"smiles": "COc1c(Cl)c(Cl)c(Cl)c(Cl)c1Cl", "Potency": "inactive"}
{"smiles": "O=Cc1ccccc1O", "Potency": "inactive"}
{"smiles": "CC(C)OB(OC(C)C)OC(C)C", "Potency": "inactive"}
{"smiles": "O=C1c2cccc(O)c2C(=O)c2c(O)cccc21", "Potency": "inactive"}
{"smiles": "COC(=O)Nc1nc2ccc(S(=O)c3ccccc3)cc2[nH]1", "note": "(stereo not given)", "caspase activation": "9.3% [at 42.5 µM]"}
{"smiles": "CCC(C)CO", "note": "(stereo not given)", "Potency": "inactive"}
{"smiles": "COC(=O)C1=C(C)NC(C)=C(C(=O)OCCN(C)Cc2ccccc2)C1c1cccc([N+](=O)[O-])c1", "note": "(stereo not given)", "caspase activation": "8.59% [at 42.5 µM]"}
{"smiles": "Cc1ccc2c(n1)Oc1ccc(C(C)C(=O)OCC(=O)N(C)C)cc1C2", "note": "(stereo not given)", "Potency": "inactive"}
{"smiles": "CC(C)Oc1ccc2c(=O)c(-c3ccccc3)coc2c1", "Potency": "inactive"}
{"smiles": "CC(=O)C1(C)CC2=C(CCCC2(C)C)CC1C", "note": "(stereo not given)", "Potency": "inactive"}
{"smiles": "CC(C)(C)NC(=O)[C@H]1CC[C@H]2[C@@H]3CC[C@H]4NC(=O)C=C[C@]4(C)[C@H]3CC[C@]12C", "Potency": "inactive"}
{"smiles": "O=[N+]([O-])c1ccc2c(c1)Cc1ccccc1-2", "Potency": "inactive"}
{"smiles": "Brc1cc(Oc2cc(Br)c(Br)c(Br)c2Br)c(Br)c(Br)c1Br", "Potency": "inactive"}
{"smiles": "CC(C)OC(=O)C(C)(C)Oc1ccc(C(=O)c2ccc(Cl)cc2)cc1", "Potency": "inactive"}
{"smiles": "O=S(=O)(O)c1ccc(O)cc1", "Potency": "inactive"}
{"smiles": "CN(C)c1nc(N(C)C)nc(N(C)C)n1", "Potency": "inactive"}
{"smiles": "CCOC(=O)C(C#N)=C(c1ccccc1)c1ccccc1", "Potency": "inactive"}
{"smiles": "CCCCC(CC)COP(=O)(OCC(CC)CCCC)OCC(CC)CCCC", "note": "(stereo not given)", "Potency": "inactive"}
{"smiles": "COC(C)COC(C)COC(C)CO", "note": "(stereo not given)", "Potency": "inactive"}
{"smiles": "CC(=O)CC/C=C(\\C)CCC=C(C)C", "Potency": "inactive"}
{"smiles": "Nc1ccccc1N", "Potency": "2.22 µM (active) and 9.41 µM (active)"}
{"smiles": "O=C1OC2(c3cc(Br)c(O)c(Br)c3Oc3c2cc(Br)c(O)c3Br)c2c(Cl)c(Cl)c(Cl)c(Cl)c21", "Potency": "inactive"}
{"smiles": "c1cc(-c2ccncc2)ccn1", "Potency": "inactive"}
{"smiles": "CCCCOCCOCCOCCO", "Potency": "inactive"}
{"smiles": "CCC(C)(O)CCCC(C)C", "note": "(stereo not given)", "Potency": "inactive"}
{"smiles": "Cc1[nH]c(=O)c(C#N)cc1-c1ccncc1", "Potency": "inactive"}
{"smiles": "C=CC(C)(CCC=C(C)C)OC(C)=O", "note": "(stereo not given)", "Potency": "inactive"}
{"smiles": "CC(=O)O[C@]1(C(C)=O)CC[C@H]2[C@@H]3C=C(Cl)C4=CC(=O)[C@@H]5C[C@@H]5[C@]4(C)[C@H]3CC[C@@]21C", "Potency": "inactive"}
{"smiles": "O=c1oc(=O)c2cc3c(=O)oc(=O)c3cc12", "Potency": "inactive"}
{"smiles": "CC1=CCC(C(C)(C)O)CC1", "note": "(stereo not given)", "Potency": "inactive"}
{"smiles": "C[C@]12CCC(=O)C=C1CC[C@@H]1[C@@H]2C(=O)C[C@@]2(C)[C@H]1CC[C@]2(O)C(=O)CO", "Potency": "inactive"}
{"smiles": "Nc1ccc(Nc2ccccc2)cc1", "Potency": "inactive"}
{"smiles": "Cc1cc2nc3c(=O)[nH]c(=O)nc-3n(C[C@H](O)[C@H](O)[C@H](O)CO)c2cc1C", "Potency": "inactive"}
{"smiles": "c1ccncc1", "caspase activation": "0.978%"}
{"smiles": "COc1ccccc1/C=C/C=O", "Potency": "inactive"}
{"smiles": "CN(C)CCN(Cc1cccs1)c1ccccn1", "Potency": "inactive"}
{"smiles": "CN1C(C(=O)Nc2ccccn2)=C(O)c2ccccc2S1(=O)=O", "Potency": "inactive"}
{"smiles": "Cc1ccc(C(=O)c2cc(O)c(O)c([N+](=O)[O-])c2)cc1", "Potency": "inactive"}
{"smiles": "CCCC(=O)O", "Potency": "inactive"}
